High-throughput results: PubChem, National Center for Advancing Translational Sciences (NCATS)
Nrf2 activator: qHTS of Nrf2 Activators. 410,000 tested, 0.31% active. Potency, µM (highest dose often 46.1 µM), hits mostly activators. AREc32 ARE-luciferase reporter (MCF7-derived line), luminescence, 24 h; also: nearly all actives have a fitted effect of over 65% in size
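AREc32 cells carrying an ARE-driven firefly luciferase, 1000 cells/well in OPTI-MEM with 5% FBS, dosed after overnight attachment and incubated 24 hr at 37 deg C. Steady-Glo luminescence read after 30 min at RT.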
HepG2 tox-1: qHTS for Inhibitors of TGF-b: Cytotox Counterscreen; HepG2 CAGA-GFP viability, ATP luminescence, 18 h; Potency, µM (top dose mostly 46.1 µM), usual class: cytotoxic; 410,000 tested, 0.76% active; AID 588856, 2011
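HepG2 CAGA-GFP cells (1000/well, DMEM with 1% FBS) received compound, then TGF-beta at 500 pg/mL final, and were incubated 18 hours at 37 degrees C. Viability was read by CellTiter-Glo luminescence. Media-only wells were set as complete cell-killing and DMSO as no toxicity.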
Nrf2 inh: Nrf2 qHTS screen for inhibitors; A549 ARE-Fluc reporter, luciferase luminescence, 18-24 h; 360,000 tested, 2.1% active; Potency, µM (top dose mostly 46 µM), actives largely listed as inhibitors; also: nearly all actives have a fitted effect of over 60% in size
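Nrf2 function is reported as luminescence of an ARE-controlled luciferase in A549 cells. Compounds were tested at several concentrations, and a CellTiter-Fluor read on the same wells flagged cytotoxicity.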
A549 viability: Nrf2 qHTS screen for inhibitors: counterscreen for cytotoxicity | AID 504648, 2011 | Potency, µM (highest dose often 46 µM), most hits filed as inhibitors | A549 ARE-Fluc cells, CellTiter-Fluor viability, 18-24 h | 390,000 tested, 0.16% active
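Cytotoxicity counterscreen: CellTiter-Fluor fluorescence was measured in A549 ARE_Fluc cells after 18-24 h of compound exposure in a concentration series. The subsequent BugLite luminescent read reports ARE-luciferase activity.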
TGFb SMAD3 inh: qHTS for Inhibitors of TGF-b; HepG2 CAGA-GFP TGF-b/SMAD3 reporter, GFP fluorescence, 18 h; TGF-beta stimulated, 500 pg/mL final; Potency, µM (doses to about 46.1 µM), most hits filed as inhibitors; 410,000 tested, 1.2% active; AID 588855, 2011; also: nearly all actives have a fitted effect of over 65% in size
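Inhibition was scored as loss of TGF-beta-induced (500 pg/mL final, 18 hours, 37 degrees C) GFP in HEPG2 cells carrying a CAGA-GFP reporter, in DMEM with 1% FBS. Well GFP was summed per cell; Activity was normalised to unstimulated and stimulated DMSO wells, then concentration-response fitting.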
TGFb CAGA inh: qHTS for Inhibitors of TGF-b: Confirmation of Cherry Picks; shares compounds with TGFb SMAD3 inh; HepG2 CAGA-GFP TGF-b reporter, GFP fluorescence, 18 h; cells stimulated with TGF-beta, 500 pg/mL; Potency, µM (titrated, usually from 46.1 µM), usual class: inhibitors; 1,600 tested, 63% active; also: nearly all actives have a fitted effect of over 65% in size
HepG2 tox-2: qHTS for Inhibitors of TGF-b: Cytotox Counterscreen for Cherry Picks; shares compounds with TGFb SMAD3 inh; HepG2 CAGA-GFP viability, ATP luminescence, 18 h; cells stimulated with TGF-beta, 500 pg/mL; Potency, µM (series often up to 46.1 µM), hits mostly inhibitors; 1,600 tested, 27% active; AID 720535, 2013; also: nearly all actives have a fitted effect of over 70% in size
TGFb CCL64 inh: qHTS for Inhibitors of TGF-b: CCL64 Cells Orthogonal Assay for Cherry Picks | CCL64 CAGA-GFP reporter, TGF-b stimulated, GFP fluorescence, 18 h | Potency, µM (highest dose often 46.1 µM), most hits filed as inhibitors | shares compounds with TGFb SMAD3 inh | 1,600 tested, 41% active; also: nearly all actives have a fitted effect of over 65% in size
COP TGFb inh: qHTS for Inhibitors of TGF-b: Hit Validation in HepG2 Cells using COP promoter; Potency, µM (doses to about 46.1 µM), usual class: inhibitors; HepG2 COP-GFP TGF-b reporter, GFP fluorescence, 18 h; cells stimulated by added recombinant TGF-beta; 1,600 tested, 3% active; shares compounds with TGFb SMAD3 inh; also: nearly all actives have a fitted effect of over 70% in size
Numbers stand for hits; – = inactive; ? = inconclusive; · = no result shown; [ ] = another dose, or the depositor's remark. Only some compounds are listed: those with a hit (about 3.6% of all), similar ones and a draw of the others. Calls follow the shape of the dose curve; as a rule, active = well fitted curve in the direction sought with a large enough effect; inconclusive = small, poorly fitted or top-dose-only effect, or another doubt; inactive = no such curve, though single readings can be large; an effect the other way counts as inactive or inconclusive.

SMILES	Nrf2 activator	HepG2 tox-1	Nrf2 inh	A549 viability	TGFb SMAD3 inh	TGFb CAGA inh	HepG2 tox-2	TGFb CCL64 inh	COP TGFb inh
CCN1/C(=C\C=C2\C(=O)N(c3ccccc3)C(=S)N2C)Sc2ccccc21	–	–	–	?	–	·	·	·	·
Cc1c(Cl)cccc1NC(=O)Cn1c(-c2ccc(F)cc2)noc1=O	–	–	–	–	–	·	·	·	·
COc1ccc(-c2nnc(SC)nc2-c2ccc(OC)c([N+](=O)[O-])c2)cc1[N+](=O)[O-]	–	–	–	–	–	·	·	·	·
Cc1c(C(=O)Oc2cccc3cccnc23)cccc1[N+](=O)[O-]	–	–	–	–	?	–	–	?	–
Cc1ccc(Cc2c(-c3ccc(Cl)cc3)nc3cc(C)c(Br)c(C)n23)cc1	–	–	·	·	11µM	21µM	–	–	–
CC(C)C[C@H](NC(=O)c1nc[nH]c1C(=O)N[C@@H](CCCCNC(=O)OC(C)(C)C)C(=O)OC(C)(C)C)C(=O)OC(C)(C)C	–	–	?	?	18µM	8.2µM	–	21µM	–
CC(=O)Nc1ccc2nc(-c3ccccn3)[nH]c2c1	–	–	–	–	–	·	·	·	·
O=C(NC1CCCC1)C1CCC(CNS(=O)(=O)c2cccs2)CC1 (centres undefined)	–	–	–	–	–	·	·	·	·
CSCC[C@H](NC(=O)c1ccc(Cl)c([N+](=O)[O-])c1)c1nc2ccccc2[nH]1	–	–	–	–	–	·	·	·	·
O=C(NCCc1c[nH]c2ccccc12)OCCCCOC(=O)NCCc1c[nH]c2ccccc12	–	–	?	–	10µM	?	16µM	18µM	–
CCOc1ccc(CCN2C(=S)N([C@@H](Cc3ccc(O)cc3)CN3CCC[C@@H]3CN3C(=S)NC[C@@H]3CC(C)C)C[C@@H]2Cc2ccccc2)cc1	–	–	·	·	?	?	–	?	–
Cc1ccc2nc(-c3ccc(NC(=O)CN4CCN(C(=O)c5ccco5)CC4)cc3)sc2c1	–	–	–	–	–	·	·	·	·
CC(C)C[C@H]1CN([C@@H](CC(C)C)CN2CCC[C@@H]2CN2C(=S)NC[C@@H]2Cc2ccc(O)cc2)C(=S)N1CCc1ccccc1	–	–	·	·	10µM	13µM	?	16µM	–
CCOc1nc(N=C(N)N)nc2c(C)cccc12	–	–	–	–	7.9µM	16µM	?	–	–
CC(C)(C)c1nnc(NC(=O)CCS(=O)(=O)c2ccccc2)s1	16µM	–	–	–	7.1µM	3.7µM	–	?	–
COc1cccc(-n2c(SCC(=O)N3CCCc4ccccc43)nc3c([nH]c4ccccc43)c2=O)c1	–	–	·	–	–	·	·	·	·
CN(C(=O)CSc1ncnc2sc3c(c12)CCCC3)C1CCS(=O)(=O)C1 (centres undefined)	–	–	?	–	–	·	·	·	·
Cc1cc(Cl)n2c(nc3cc(F)c(F)cc32)c1C#N	–	–	–	–	6.3µM	1.3µM	5.8µM	1.3µM	18µM
CCCCNc1c(-c2ccc(OC)c(SC3CCCCC3)c2)nc2cc(C)ccn12	–	–	?	?	20µM	?	?	16.4µM	–
Cc1cccc(CCN2C(Nc3ccccc3)=NC[C@@H]2CC(C)C)c1	–	–	–	–	6.31µM	5.17µM	?	?	–
CN(C)C(=O)NC1C=CS(=O)(=O)C1 (centres undefined)	–	–	–	–	–	·	·	·	·
CC(C)C[C@H]1CNC(=S)N1C[C@H]1CCCN1C[C@H](CC(C)C)N1C[C@H](Cc2ccc(O)cc2)N(CCc2ccccc2)C1=S	–	–	·	·	7.1µM	?	21µM	23µM	–
c1ccc2c(c1)ncc1cccn12	–	–	–	–	–	·	·	·	·
COc1ccc(CC(N)c2csc(NC(=O)Nc3ccccc3C(C)C)n2)cc1 (centres undefined)	–[9.22 µM]	–	·	·	5.6µM	?	?	?	?
COc1ccc(C2C=C3CNS(=O)(=O)C3CC2OC(=O)c2cccs2)cc1 (centres undefined)	·	–	?	?	?	·	·	·	·
SMILES	Nrf2 activator	HepG2 tox-1	Nrf2 inh	A549 viability	TGFb SMAD3 inh	TGFb CAGA inh	HepG2 tox-2	TGFb CCL64 inh	COP TGFb inh
CSc1ccc(CCNC(=O)CCc2nnc3ccc(N4CCOCC4)nn23)cc1	–	–	–	–	–	·	·	·	·
CC1(OC(=O)CCc2ccccc2)C(=O)C=C2C=C(c3ccc(C#N)cc3)N(Cc3ccco3)C=C2C1=O (centres undefined)	–	–	–	–	?	·	·	·	·
CCOC(=O)c1c(C)[nH]c(C(=O)OC(C)C(=O)Nc2ccc(C)cc2)c1C (centres undefined)	–	–	·	·	–	·	·	·	·
O=C(O)CN1C(=O)/C(=C\c2ccc(OC(=O)c3ccco3)cc2)SC1=S	–	–	–	–	–	·	·	·	·
COc1ccc2nc3ccccc3[n+]([O-])c2c1	–	–	?	–	–	·	·	·	·
O=C1c2[nH]nc(-c3ccccc3O)c2C(c2ccc(F)cc2)N1Cc1ccco1 (centres undefined)	–	–	?	?	?	·	·	·	·
CC(=O)OCC(=O)C1=CCC2C3CCC4=CC(=O)C=CC4(C)C3(F)C(OC(C)=O)CC12C (centres undefined)	–	–	–	–	–	·	·	·	·
O=C(/C=C/c1cccc([N+](=O)[O-])c1)c1ccc([N+](=O)[O-])o1	–	4.5µM	?	?	1.3µM	2.9µM	8.2µM	1.6µM	?
N#Cc1ccsc1NC(=O)CSc1ncn[nH]1	–	–	–	–[1.84 µM]	–	·	·	·	·
O=C(Nc1cccc(Cl)c1)c1ccc(F)c(S(=O)(=O)NCc2cccs2)c1	–	–	?	–	10µM	?	?	?	–
O=C1NC(Cc2ccc(O)cc2)c2nc3ccc(Cl)cc3c(=O)n2-c2cc3ccccc3cc21 (centres undefined)	–	–	·	·	7.9µM	8.2µM	?	5.8µM	–
COC(=O)c1scc(C)c1NC(=O)Nc1ccccc1	–	–	·	–	–	·	·	·	·
O=C1/C(=C/c2ccccc2[N+](=O)[O-])COc2ccccc21	?	–	?	?	7.9µM	2.1µM	10µM	2.3µM	–
